Among the test systems are NCI-H226 lung; NCI-H322M lung; HOP-62 NSCLC; NCI-H460 lung; HOP-92 NSCLC; NCI-H522 lung; A549/ATCC NSCLC; 786-0 renal; DU-145 prostate; K-562 leukemia; MALME-3M melanoma; MDA-MB-231 breast; RXF 393 renal; SF-268 CNS; SF-295 CNS; SF-539 CNS; UACC-257 melanoma; M14 melanoma.
Common to all, as to assay: NCI-60 one-dose screen, 48 h (100 = growth as untreated, 0 = no growth, -100 = all killed)
For the next test, the system named is COLO 205 colon. To be noted: 10 µM unless noted.
The test system of the next test is NCI-H23 lung. To be noted: 10 µM unless noted.

Several values for one entry are separate records, joined by “and”; a condition that tells them apart may be missing. Equal entries are not always repeated. About 83,000 compounds went through this panel and 20% of them were active in at least one assay; those are over-represented in the sample as a whole.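 Assay: single dose, 48 h. Readout: percent growth (0 = no net growth; negative = cell death). Active: <10.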 Activity calls are given as the source filed them.

This passage reports growth results from PubChem BioAssay (NCI).

As to `OC(COc1cccc2ccccc12)CN1CCN(c2ccc(Cl)cc2)CC1` (stereo not given), the growth in the test with NCI-H226 lung (10 µM unless noted) is 92.4% (inactive) and 111% (inactive); in the test on NCI-H322M lung (10 µM unless noted) it was 90% (inactive) and 102% (inactive); with HOP-62 NSCLC (10 µM unless noted), 96.5% (inactive) and 77.3% (inactive); in the test with NCI-H460 lung (10 µM unless noted), 49% (inactive) and 95% (inactive); in the test on HOP-92 NSCLC (10 µM unless noted), 75.1% (inactive) and 77% (inactive); with NCI-H522 lung (10 µM unless noted) it was 109% (inactive) and 85.7% (inactive). Besides, the growth with A549/ATCC NSCLC (10 µM unless noted) is 71.9% (inactive) and 88.3% (inactive); with 786-0 renal (10 µM unless noted), 80.9% (inactive) and 89.7% (inactive); in the test with COLO 205 colon, 121% (inactive); with DU-145 prostate (10 µM unless noted), 93.1% (inactive) and 122% (inactive); in the test on K-562 leukemia (10 µM unless noted) it was 66.3% (inactive) and 85% (inactive); in the test with MALME-3M melanoma (10 µM unless noted), 109% (inactive) and 106% (inactive). Moreover, the growth with MDA-MB-231 breast (10 µM unless noted) is 83.6% (inactive) and 112% (inactive); in the test with RXF 393 renal (10 µM unless noted), -3.89% (active) and 94.8% (inactive); in the test on SF-268 CNS (10 µM unless noted), 91.1% (inactive) and 103% (inactive); with SF-295 CNS (10 µM unless noted), 70.2% (inactive) and 83.2% (inactive); in the test on SF-539 CNS (10 µM unless noted) it was 91.3% (inactive) and 102% (inactive); in the test with UACC-257 melanoma (10 µM unless noted), 114% (inactive) and 95.9% (inactive). Moreover, in the test on M14 melanoma (10 µM unless noted), the growth is 90.9% (inactive) and 100% (inactive).
As for `Nc1ccc2[nH]c(-c3ccccc3)cc(=O)c2c1`, the growth in the test on NCI-H23 lung was 98.3% (inactive); in the test on NCI-H322M lung (10 µM unless noted), 97.5% (inactive); in the test with HOP-62 NSCLC (10 µM unless noted), 96.8% (inactive); in the test with NCI-H460 lung (10 µM unless noted), 97.4% (inactive); in the test on NCI-H522 lung (10 µM unless noted), 71.3% (inactive); in the test with A549/ATCC NSCLC (10 µM unless noted), 102% (inactive). For the same compound, the growth in the test on 786-0 renal (10 µM unless noted) was 96.6% (inactive); in the test with DU-145 prostate (10 µM unless noted) it was 101% (inactive); in the test with MALME-3M melanoma (10 µM unless noted), 80.4% (inactive); with MDA-MB-231 breast (10 µM unless noted) it was 100% (inactive); in the test with RXF 393 renal (10 µM unless noted), 89.9% (inactive); in the test with SF-268 CNS (10 µM unless noted), 90.7% (inactive). Besides, the growth was 93.5% (inactive) with SF-295 CNS (10 µM unless noted), 88.5% (inactive) with SF-539 CNS (10 µM unless noted), 79.8% (inactive) in the test on UACC-257 melanoma (10 µM unless noted) and 70.6% (inactive) in the test with M14 melanoma (10 µM unless noted).
Turning to `COc1ccc(Cl)cc1C(=O)NCCc1ccc(S(=O)(=O)NC(=O)NC2CCCCC2)cc1`, the growth was 101% (inactive) and 97.4% (inactive) in the test with NCI-H226 lung (10 µM); 62.4% (inactive) in the test on NCI-H226 lung (100 µM); 96.2% (inactive) in the test with NCI-H322M lung (10 µM); 88.5% (inactive) with NCI-H322M lung (100 µM); 88.3% (inactive) with HOP-62 NSCLC (10 µM); 69.1% (inactive) in the test with HOP-62 NSCLC (100 µM). The growth is 103% (inactive) and 114% (inactive) in the test with NCI-H460 lung (10 µM); 72.2% (inactive) in the test with NCI-H460 lung (100 µM); 74% (inactive) and 95.5% (inactive) with HOP-92 NSCLC (10 µM); 63.6% (inactive) in the test with HOP-92 NSCLC (100 µM); 97% (inactive) with NCI-H522 lung (10 µM); 54.1% (inactive) with NCI-H522 lung (100 µM). Besides, the growth in the test on A549/ATCC NSCLC (10 µM) was 99.8% (inactive) and 103% (inactive); in the test on A549/ATCC NSCLC (100 µM), 57.9% (inactive); in the test with 786-0 renal (10 µM), 107% (inactive) and 98.6% (inactive); with 786-0 renal (100 µM) it was 75.5% (inactive); in the test with COLO 205 colon it was 117% (inactive) and 112% (inactive); in the test with DU-145 prostate (10 µM), 124% (inactive) and 120% (inactive). Further, the growth is 79.8% (inactive) with DU-145 prostate (100 µM); 102% (inactive) with K-562 leukemia (10 µM); 66.6% (inactive) with K-562 leukemia (100 µM); 126% (inactive) and 96.5% (inactive) in the test with MALME-3M melanoma (10 µM); 71.9% (inactive) in the test with MALME-3M melanoma (100 µM); 96.7% (inactive) and 105% (inactive) in the test on MDA-MB-231 breast (10 µM). For the same compound, the growth in the test with MDA-MB-231 breast (100 µM) is 61.9% (inactive); with RXF 393 renal (10 µM), 110% (inactive) and 104% (inactive); in the test on RXF 393 renal (100 µM) it was 51.6% (inactive); with SF-268 CNS (10 µM) it was 113% (inactive) and 105% (inactive); in the test with SF-268 CNS (100 µM), 74.3% (inactive); in the test on SF-295 CNS (10 µM) it was 90.2% (inactive) and 105% (inactive). Further, the growth with SF-295 CNS (100 µM) is 74% (inactive); in the test with SF-539 CNS (10 µM), 113% (inactive) and 102% (inactive); in the test with SF-539 CNS (100 µM), 68.8% (inactive); with UACC-257 melanoma (10 µM), 106% (inactive); in the test with UACC-257 melanoma (100 µM) it was 85.9% (inactive); in the test on M14 melanoma (10 µM), 113% (inactive) and 104% (inactive). For the same compound, in the test with M14 melanoma (100 µM), the growth was 67.9% (inactive).
For `c1ccc2cc(C[n+]3ccn(Cc4ccc5ccccc5n4)c3)ccc2c1`, the growth is -4.2% (active) and 29.2% (inactive) in the test on NCI-H23 lung; 34.8% (inactive) and 75% (inactive) in the test on NCI-H322M lung (10 µM unless noted); 1.85% (active) and 44.3% (inactive) in the test on HOP-62 NSCLC (10 µM unless noted); 11.1% (inactive) and 35.8% (inactive) in the test with NCI-H460 lung (10 µM unless noted); -20.1% (active) and -5.22% (active) in the test on HOP-92 NSCLC (10 µM unless noted); -27.4% (active) and 6.58% (active) in the test on NCI-H522 lung (10 µM unless noted). In addition, the growth with 786-0 renal (10 µM unless noted) was 30.9% (inactive) and 76.1% (inactive); in the test with COLO 205 colon, -38.3% (active) and -35.3% (active); in the test on DU-145 prostate (10 µM unless noted), 21.9% (inactive) and 64.5% (inactive); in the test on K-562 leukemia (10 µM unless noted) it was 14.5% (inactive) and 21.2% (inactive); in the test on MALME-3M melanoma (10 µM unless noted), -27.2% (active) and 22.9% (inactive); in the test on MDA-MB-231 breast (10 µM unless noted), -2.02% (active) and 23.4% (inactive). Moreover, the growth is 23.5% (inactive) and 45.4% (inactive) in the test on RXF 393 renal (10 µM unless noted); 11.9% (inactive) and 41.2% (inactive) in the test on SF-268 CNS (10 µM unless noted); 19.7% (inactive) and 60% (inactive) in the test on SF-295 CNS (10 µM unless noted); 13.8% (inactive) and 29.3% (inactive) in the test with SF-539 CNS (10 µM unless noted); -25.3% (active) and -8.7% (active) in the test on UACC-257 melanoma (10 µM unless noted); 9.07% (active) and 35.4% (inactive) with M14 melanoma (10 µM unless noted).
